Screening results from PubChem.
Hits are enriched below; roughly 3.1% of the tested compounds scored in any of these assays.
eLon inh: inhibits E. coli Lon protease. P0A9M0. AID 602123. purified E. coli Lon protease, fluorescence polarization. 360,000 compounds, 0.42% hits. inhibition, % at 7.94 µM; in the data active means inhibition above about 13%, passing the limit was not always enough;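 further: 0% = enzyme with probe and DMSO and 100% = no enzyme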
pPAFAH FP inh: pPAFAH (human) enzyme inhibition; AID 463082; 330,000 compounds, 1.5% hits; recombinant pPAFAH, FP-rhodamine probe fluorescence polarization; inhibition, % at 3.39 µM;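 active means inhibition above the mean inhibition across the screen plus 3 SD, cut at about 25% in these data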;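 further: inhibitors block binding of the rhodamine activity-based probe so polarization drops; 0% = enzyme with DMSO and 100% = wells lacking pPAFAH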
PAFAH1B3 inh: blocks human PAF acetylhydrolase 1B catalytic subunit 3; Q15102; recombinant PAFAH1B3, FP-rhodamine probe, fluorescence polarization; inhibition, % at 3.39 µM; 340,000 compounds, 0.28% hits; AID 492972;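 active means inhibition above the screen-wide average of all tested compounds plus 3 SD, cut at about 25% in these data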;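 further: 0% = enzyme with DMSO only and 100% = wells lacking PAFAH1B3 protein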
Target sequence (Q15102 whole entry, looked up): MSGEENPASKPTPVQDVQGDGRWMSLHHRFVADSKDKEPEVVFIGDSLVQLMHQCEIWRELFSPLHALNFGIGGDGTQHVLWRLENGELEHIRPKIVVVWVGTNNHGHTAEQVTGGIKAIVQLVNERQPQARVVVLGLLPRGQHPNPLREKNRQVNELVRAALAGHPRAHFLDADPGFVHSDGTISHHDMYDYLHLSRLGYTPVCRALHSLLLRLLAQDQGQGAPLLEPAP
PAFAH2 FP inh: PAFAH2 (human) inhibition; Q99487; 340,000 compounds, 0.99% hits; AID 492956; recombinant PAFAH2, FP-rhodamine activity probe, fluorescence polarization; inhibition, % at 3.39 µM;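 active means inhibition above the mean over all tested compounds plus 3 SD, cut at about 30% in these data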;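 further: inhibitors block probe labeling of enzyme so polarization drops; 0% = enzyme with DMSO and 100% = wells lacking PAFAH2 protein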
PAFAH1B2 FP inh: inhibitors of human PAFAH1B2 | AID 492953 | recombinant PAFAH1B2, FP-rhodamine activity probe, fluorescence polarization | inhibition, % at 3.39 µM | P68402 | 340,000 compounds, 1.2% hits;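 active means inhibition above the mean of all tested compounds plus 3 SD, cut at about 24% in these data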;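 further: 0% = enzyme with DMSO and 100% = wells lacking PAFAH1B2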
Target sequence (P68402 whole entry, looked up): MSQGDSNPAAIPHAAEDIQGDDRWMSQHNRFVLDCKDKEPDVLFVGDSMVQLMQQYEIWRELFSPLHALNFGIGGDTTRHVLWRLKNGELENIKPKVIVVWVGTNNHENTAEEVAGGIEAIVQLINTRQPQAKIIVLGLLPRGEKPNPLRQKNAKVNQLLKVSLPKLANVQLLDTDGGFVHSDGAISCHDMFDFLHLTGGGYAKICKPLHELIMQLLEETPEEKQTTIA
Rin1-Abl PPI inh: inhibitors of human Rin1-Abl protein interaction; 360,000 compounds, 0.4% hits; TR-FRET Rin1/Abl binding, biochemical; AID 588664; P00519+Q13671; inhibition, % at 7.35 µM; in the data active means inhibition above about 5%, passing the limit was not always enough
PAFAH2 confirm: PAFAH2 (human) inhibition, confirmed. recombinant PAFAH2, FP-rhodamine activity probe, fluorescence polarization. 2,300 compounds, 65% hits. AID 493030. shares compounds with PAFAH2 FP inh. inhibition, % at 3.39 µM;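 active means mean inhibition over three repeats above a set limit taken from the earlier primary screen, cut at about 30% in these data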;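 further: inhibitor blocks binding of rhodamine activity probe so polarization falls; 0% = enzyme with DMSO and 100% = wells lacking PAFAH2 protein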
* hit, by the source's call; / = no result shown.

SMILES | eLon inh | pPAFAH FP inh | PAFAH1B3 inh | PAFAH2 FP inh | PAFAH1B2 FP inh | Rin1-Abl PPI inh | PAFAH2 confirm
Cc1ccn(C(=O)c2ccc(NC(=O)C3CCCCC3)cc2)n1 | -4 | 7 | 11 | 33* | -3 | 0 | 45*
COc1ccc(CCC(=O)N/N=C(\C)c2ccc3c(c2)OCO3)cc1 | -7 | 6 | 0 | 7 | 2 | 2 | /
COc1ccc(C(=O)OCC(=O)Nc2cccc(C(C)=O)c2)c(OC)c1OC | 2 | 10 | 8 | 83* | 0 | -1 | 86*
COc1ccc(C(=O)N/C(=C\c2cn(C)c3ccccc23)C(=O)N2CCOCC2)cc1 | -3 | -5 | 7 | -3 | 2 | -3 | /
Cc1ccccc1NC(=O)COC(=O)c1ccc(S(C)(=O)=O)c([N+](=O)[O-])c1 | 5 | 11 | -2 | 39* | 1 | 4 | 13
COc1ccc(/C=C/C(=O)c2cc(Br)ccc2O)cc1OC | 9 | 0 | 13 | 5 | 10 | 0 | /
CCCCCCCC1=CC2=CC(=O)C(C)(OC(C)=O)C(=O)C2=CN1CCc1ccccc1 (configuration not stated) | / | 10 | / | / | / | / | /
O=C(COC(=O)CC1CCCC1)Nc1ccc(Cl)cn1 | -11 | 19 | -6 | 50* | 1 | 3 | 38*
O=C(COC(=O)c1ccccc1)NC1CCCCCC1 | 5 | 7 | 8 | 86* | 4 | 5 | 78*
CCN(CC)c1ccc(CNc2ccc3c(c2)ncn3CC)cc1 | / | 11 | / | / | / | / | /
O=C1c2cccnc2-c2ncccc21 | 0 | 4 | 0 | 0 | 3 | -8 | /
O=C(COC(=O)/C=C/c1cccs1)NC1CC1 | -3 | -10 | 4 | 41* | 1 | -1 | 39*
CC1(C(=O)Nc2ccc(F)c(Cl)c2)Cc2c(-c3ccccc3)ccnc2O1 (configuration not stated) | -1 | / | / | / | / | 6 | /
Cc1c(C(=O)NCc2ccccc2C(F)(F)F)sc(=O)n1Cc1ccc(S(=O)(=O)N(C)C)cc1 | -1 | / | / | / | / | -2 | /
COc1cc(OC)c(C(=O)OCC(=O)NC23CC4CC(CC(C4)C2)C3)cc1OC | -4 | 5 | 7 | 97* | 1 | 2 | 82*
COc1ccc(C(c2nnnn2C2CCCCC2)N2CCN(C/C=C/c3ccccc3)CC2)cc1 (configuration not stated) | 2 | / | / | / | / | -1 | /
COc1ccc(NC(=O)c2ccc(-c3nn(C)c(=O)c4ccccc34)cc2)cc1 | -2 | 3 | 19 | 35* | 0 | -3 | 8
CN(C)c1cccc(C(=O)OCC(=O)NCc2ccco2)c1 | -2 | 9 | -6 | 57* | -1 | -1 | 44*
COc1ccc(NC2CC(=O)N(c3cccc(C)c3)C2=O)cc1 (configuration not stated) | -2 | 4 | 5 | 47* | 1 | 0 | -2
CN(C)c1ccc(C(=O)OCC(=O)c2ccc[nH]2)cc1 | -8 | 7 | 2 | 68* | 2 | 3 | 68*
O=C(NCCN1CCOCC1)NC1(C(F)(F)F)Oc2ccc(Cl)cc2O1 (configuration not stated) | -2 | 2 | 0 | -2 | 8 | -2 | /
CC(=O)c1cccc(NC(=O)COC(=O)c2ccc3c(c2)OCO3)c1 | -8 | 1 | -3 | 74* | -4 | 0 | 71*
CCCCn1c(N)c(N(CC(C)C)C(=O)CCNC(=O)c2ccc([N+](=O)[O-])cc2)c(=O)[nH]c1=O | 1 | / | 4 | 3 | -1 | 4 | /
CN(C)S(=O)(=O)c1cc(NC(=O)COC(=O)/C=C/c2ccco2)ccc1Cl | -16 | 7 | 0 | 58* | -9 | 0 | 70*
